In PubChem BioAssay (NCI):
Compounds without any hit were thinned out: in the full panel of roughly 83,000, 20% have a hit.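 Step 1: grow cells in 96-well plates. Step 2: add test compound at a single concentration. Step 3: incubate 48 h. Step 4: record percent growth.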 Calls of active or inactive are those of the source. The calls were made as follows: active = growth percent below 10; inactive = the rest.

Columns and labels:
Assay in all cases: NCI-60 one-dose screen, 48 h (100 = growth as untreated, 0 = no growth, -100 = all killed)
Details in all cases: 10 µM unless noted
[1] = test system: DU-145 prostate
[2] = test system: K-562 leukemia
[3] = test system: MALME-3M melanoma
[4] = test system: MDA-MB-231 breast
[5] = test system: RXF 393 renal
[6] = test system: SF-268 CNS
[7] = test system: SF-295 CNS
[8] = test system: SF-539 CNS
[9] = test system: UACC-257 melanoma
[10] = test system: M14 melanoma
[11] = test system: HCT-15 colon
[12] = test system: HT29 colon
[13] = test system: SNB-75 CNS
[14] = test system: U251 CNS
[15] = test system: PC-3 prostate
[16] = test system: SK-MEL-5 melanoma
[17] = test system: UACC-62 melanoma
[18] = test system: LOX IMVI melanoma
[19] = test system: SK-MEL-28 melanoma
[20] = test system: SNB-19 CNS

Measured: growth

OCc1cn(-c2ccc(Cl)cc2)nc1-c1ccc(O)cc1
inactive: [1] 97% | [2] 88% | [3] 100% | [4] 97.9% | [5] 107% | [6] 78.6% | [7] 100% | [8] 93.2% | [9] 108% | [10] 95% | [11] 93.7% | [12] 92.6% | [13] 83.3% | [14] 106% | [15] 96.5% | [16] 95.4% | [17] 100% | [18] 92.2% | [19] 108%

O=C(Nc1ccc(-n2ccc3c(NC(=O)c4ccccc4)ncnc32)cc1)c1ccc(Cl)c(C(F)(F)F)c1
active: [2] 7.82% | [10] 9.79% | [11] 3.27% | [12] -50.6% | [14] -62.9% | [17] 5.8% | [18] -9.6%
inactive: [1] 23.1% | [3] 26.9% | [4] 12.2% | [5] 19% | [6] 18.7% | [7] 11.7% | [8] 31.9% | [9] 46% | [13] 66.5% | [15] 29.1% | [16] 26.3% | [19] 62.5%

O=c1cc(Cl)[nH]c(=O)[nH]1
inactive: [1] 107% | [2] 104% | [3] 112% | [4] 111% | [5] 101% | [6] 101% | [7] 101% | [8] 105% | [9] 89.1% | [10] 97.6% | [11] 107% | [12] 83.6% | [13] 100% | [15] 98.4% | [16] 101% | [17] 86.3% | [18] 101% | [19] 105%

CCOC(=O)C1CN(Cc2ccccc2)C(=O)C1=O (stereo not given)
inactive: [1] 110% | [2] 104% | [3] 92.8% | [4] 115% | [5] 112% | [6] 101% | [7] 105% | [8] 93.6% | [9] 104% | [10] 94.6% | [11] 86.2% | [12] 115% | [20] 101% | [14] 111% | [15] 91.8% | [16] 106% | [17] 103% | [18] 104% | [19] 101%

CCCCN(CCCC)c1ccc(C(=N)c2ccc(N(C)C)cc2)cc1
active: [1] -21% | [2] -30.9% | [3] -81.6% | [4] -76.7% | [5] -75% | [6] -21.8% | [7] -72.1% | [8] -89.1% | [9] -62.8% | [10] -93.3% | [11] -58.7% | [12] -50.8% | [20] 6.19% | [14] -17% | [15] -14.7% | [16] -99.8% | [17] -71.9% | [18] -95.9% | [19] -70.1%

CC(=O)CC/C=C(\C)[C@H](O)[C@H](C)C(=O)O[C@H]1C[C@H](C)C=C2C=C[C@@]3(C)O[C@@H](O)CC(=O)[C@]3(C)[C@H]21
active: [1] -22% | [2] -8.89% | [3] -82.5% | [4] -39.2% | [5] -88% | [6] -21.5% | [7] -22.7% | [8] -35.2% | [9] -33.7% | [10] -84.2% | [11] 0.209% | [12] -33.8% | [20] -12.3% | [14] -25.9% | [15] -31.2% | [16] -91.7% | [17] -56.6% | [18] -55.1%

Nc1nc(-c2cc3c(cc2Cl)NC(=O)/C3=C/c2ccccc2)cs1
active: [2] 3.89% | [18] 3.66%
inactive: [1] 51.6% | [3] 97.1% | [4] 37.3% | [5] 63.3% | [6] 52.1% | [7] 70% | [8] 81.5% | [9] 80.1% | [10] 60.6% | [11] 35.5% | [12] 35.8% | [13] 64.8% | [15] 46.4% | [16] 24.7% | [17] 43% | [19] 76.1%

COc1ccc(Cn2cc(COc3ccc4c5ccnc(C)c5n(CCCc5ccccc5)c4c3)nn2)cc1
inactive: [1] 84.3% | [2] 63.2% | [3] 81.6% | [4] 65.6% | [5] 58.8% | [6] 76.6% | [7] 92.3% | [8] 58.7% | [9] 90.2% | [10] 83.1% | [11] 68.4% | [12] 43.5% | [20] 84.4% | [14] 64.9% | [15] 74.8% | [16] 79.1% | [17] 34.8% | [18] 70.3% | [19] 76.2%

O=c1nc(N2CCOCC2)oc2c(-c3cccc4ccccc34)cccc12
inactive: [1] 97.7% | [2] 90.1% | [3] 75.2% | [4] 93.5% | [5] 61.1% | [6] 80.6% | [7] 89.2% | [8] 85% | [9] 96.5% | [10] 93.2% | [11] 93.3% | [12] 89.6% | [20] 91.8% | [14] 85.8% | [15] 59.7% | [16] 79.2% | [17] 54.4% | [18] 80.1% | [19] 94.4%

COC(=O)c1ccc2c(c1)Oc1ccc(Cl)cc1-c1cc(C)nn1-2
inactive: [1] 82.3% | [2] 89.5% | [3] 80% | [4] 60.7% | [5] 91.8% | [6] 80.5% | [7] 24.6% | [8] 68.4% | [9] 108% | [10] 89% | [11] 91.6% | [12] 74.3% | [14] 19.1% | [15] 76% | [16] 86% | [17] 84.7% | [18] 57.9% | [19] 106%

Cc1ccc(=O)n(-c2ccc(Br)cc2F)c1
inactive: [1] 109% | [2] 99.4% | [3] 101% | [4] 103% | [5] 103% | [6] 104% | [7] 100% | [8] 98.9% | [9] 102% | [10] 97.4% | [11] 105% | [13] 74.9% | [20] 105% | [14] 98.1% | [15] 91.4% | [16] 97.3% | [17] 101% | [18] 94.5% | [19] 108%
